Data reported in paper PMC5540273 (PLoS ONE, 2017).

How the values were obtained:
Conditions in all cases: concentration: 1 μM, replicates: in singlicate; n = 1
PRKCD = system: PRKCD
PRKCE = system: PRKCE
PRKCH = system: PRKCH
PRKCI = system: PRKCI
PRKCQ = system: PRKCQ
PRKD1 = system: PRKD1
PRKD2 = system: PRKD2
PRKD3 = system: PRKD3
PRKG1 = system: PRKG1
PRKG2 = system: PRKG2
PRKR = system: T1, PRKR
T1 construct: gene EIF2AK2

PRKX = system: PRKX
PRP4 = system: PRP4
PYK2 = system: T2, PYK2
T2 construct: gene PTK2B

QSK = system: QSK
RAF1 = system: RAF1
RET = system: RET
RIOK1 = system: RIOK1
RIOK2 = system: RIOK2
RIOK3 = system: RIOK3
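Note: KINOMEscan kinase panel screen.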

SMILES	%Inh (PRKCD) [%]	%Inh (PRKCE) [%]	%Inh (PRKCH) [%]	%Inh (PRKCI) [%]	%Inh (PRKCQ) [%]	%Inh (PRKD1) [%]	%Inh (PRKD2) [%]	%Inh (PRKD3) [%]	%Inh (PRKG1) [%]	%Inh (PRKG2) [%]	%Inh (PRKR) [%]	%Inh (PRKX) [%]	%Inh (PRP4) [%]	%Inh (PYK2) [%]	%Inh (QSK) [%]	%Inh (RAF1) [%]	%Inh (RET) [%]	%Inh (RIOK1) [%]	%Inh (RIOK2) [%]	%Inh (RIOK3) [%]
COC(=O)c1c(-c2ccccc2)c2cc(Cl)ccc2c(=O)n1Cc1ccc(S(C)(=O)=O)cc1	0	0	0	8	19	33	0	0	0	12	0	16	1	0	0	49	2	0	29	0
C[C@H]1CC[C@@H](C(=O)Nc2ccccc2)CN1c1cc(-c2ccc3c(N)n[nH]c3c2)nc(N)n1 [GSK2283293]	0	0	24	24	4	0	4	0	0	4	0	8	2	20	10	6	0	42	8	31
CS(=O)(=O)CCNCc1ccc(-c2ccc3ncnc(Nc4ccc(OCc5ccccc5)c(Cl)c4)c3c2)o1.Cl [GW574783]	0	10	27	13	20	4	12	0	0	0	0	17	12	0	2	19	0	32	6	0
FC(F)(F)c1cc(Nc2nccc(-c3c(-c4ccc(Cl)cc4)nn4ncccc34)n2)ccc1Cl [GW829351]	0	17	0	0	3	0	0	0	23	0	26	0	14	0	0	1	0	0	0	0
Nc1nccc2scc(-c3ccc4c(c3)CCN4C(=O)Cc3cc(F)ccc3F)c12 [GSK2587663]	0	0	16	1	24	0	18	16	9	2	0	1	10	6	16	18	65	25	3	0
Nc1nc(-c2ccc3c(N)n[nH]c3c2)cc(N2CCC[C@@H](C(=O)Nc3ccccc3)C2)n1.O=C(O)C(F)(F)F.O=C(O)C(F)(F)F [GSK2288359]	0	0	0	12	7	0	1	5	13	29	0	71	26	0	0	0	0	79	12	82
c1ccc(-c2ccc3c(-c4ccnc(Nc5ccc6c(c5)OCCO6)n4)cnn3n2)cc1 [GW818941]	1	0	9	9	37	0	18	16	42	0	0	1	17	8	0	20	1	37	15	12
Cn1ccc2ncnc(Oc3ccc(NC(=O)Nc4cccnc4)c(Cl)c3)c21	13	0	6	0	28	0	8	0	0	0	7	12	20	9	0	0	52	0	53	4
COc1ccc(-c2oc3ncnc(N)c3c2-c2ccc(OC)cc2)cc1 [SB-589132]	0	28	4	35	0	30	0	0	0	0	0	3	64	7	6	44	11	0	0	0
Cn1cc(-c2ccc3c(c2)CCN3C(=O)Cc2cccc(C(F)(F)F)c2)c2c(N)ncnc21 [GSK2606414]	1	0	23	15	0	0	0	42	19	0	0	16	9	0	0	14	78	28	18	0
CSc1ccc(NC2=C(c3ccccc3Cl)C(=O)NC2=O)cc1 [SB-342411]	26	0	7	0	0	5	2	28	0	13	0	0	0	0	8	15	14	16	0	0
Nc1nc(-c2ccc3c(N)n[nH]c3c2)cc(N2CCCCC2)n1 [GSK2228768]	0	0	0	6	17	0	4	6	0	8	6	35	0	0	0	7	1	64	9	28
Cc1ccc(O)cc1Nc1cc(C(F)(F)F)nc2ccc(-c3ccncc3)cc12 [GW630823]	0	0	0	0	0	3	0	29	7	0	0	8	0	17	0	0	9	14	0	13
O=C(CCO)NCCn1ccc2ncnc(Nc3ccc(Oc4cccc(C(F)(F)F)c4)c(Cl)c3)c21	0	6	0	0	0	0	5	0	13	0	0	0	8	0	0	0	0	0	0	0
COc1ccc(NC(=O)Nc2ccc(C)c(-c3ccc(C(=O)Nc4ccncc4)cc3)c2)cc1 [GSK1398475]	0	3	0	0	0	0	11	5	0	0	0	10	19	3	0	50	0	31	0	8
NC(=O)c1sc(-n2cnc3ccccc32)cc1OCc1ccccc1F [GSK1024306]	0	12	17	0	0	0	7	0	12	0	0	3	2	40	0	0	24	77	79	65
Cl.c1ccc(Cn2ccc3cc(Nc4ncnc5ccccc45)ccc32)cc1 [GW275568]	0	8	0	31	11	0	18	13	0	28	0	17	0	0	0	20	15	20	0	0
OCCOCCn1ccc2ncnc(Nc3ccc(Oc4cccc(Cl)c4)c(Cl)c3)c21	28	2	0	0	0	0	0	0	4	0	0	3	9	0	0	5	0	0	0	0
CN1c2ccc(-c3ccc(C(=O)NCCO)cc3)cc2-c2[nH]ncc2S1(=O)=O	26	12	8	0	1	0	34	0	61	9	1	0	0	6	5	0	13	30	22	17
COC(=O)c1cccc(NC(=O)NCCNc2ccnc(Nc3ccc(F)cc3)n2)c1 [GSK1379883]	0	6	34	24	0	21	35	0	7	0	0	4	46	0	0	11	0	23	0	31
Cc1cc(N2CCC(NS(=O)(=O)c3ccc(F)cc3)CC2)nc(Nc2cccc(C#N)c2)n1.O=C(O)C(F)(F)F [GSK1653537]	3	0	27	12	19	35	31	43	3	0	0	0	3	37	9	0	29	45	0	25

SMILES	%Inh (PRKCD) [%]	%Inh (PRKCE) [%]	%Inh (PRKCH) [%]	%Inh (PRKCI) [%]	%Inh (PRKCQ) [%]	%Inh (PRKD1) [%]	%Inh (PRKD2) [%]	%Inh (PRKD3) [%]	%Inh (PRKG1) [%]	%Inh (PRKG2) [%]	%Inh (PRKR) [%]	%Inh (PRKX) [%]	%Inh (PRP4) [%]	%Inh (PYK2) [%]	%Inh (QSK) [%]	%Inh (RAF1) [%]	%Inh (RET) [%]	%Inh (RIOK1) [%]	%Inh (RIOK2) [%]	%Inh (RIOK3) [%]
CSc1nn2c(=O)cc(N3CCOCC3)nc2n1Cc1cccc(Cl)c1Cl [GSK2347225]	5	6	23	27	0	0	8	0	25	0	0	23	0	31	8	6	11	34	28	19
Fc1cccc(COc2ccc(Nc3ncnc4sc(-c5ccc[nH]5)cc34)cc2Cl)c1 [GW707818]	0	14	100	9	0	26	54	0	0	10	3	4	25	0	0	18	14	22	0	40
Clc1ccc(-c2cc(-c3c[nH]nc3-c3ccccn3)ccn2)cc1 [GW681251]	0	26	4	0	0	56	31	25	0	10	11	12	9	0	0	4	27	19	2	0
Cl.c1ccc(Cn2ncc3cc(Nc4ncnc5ccccc45)ccc32)cc1 [GW273749]	0	0	0	0	0	0	2	22	5	0	0	4	15	0	10	16	13	39	0	19
Cl.Cn1ccc(-c2cccc(Nc3ccnc4cc(-c5nccs5)ccc34)c2)n1 [GW525701]	0	10	14	0	0	0	0	14	22	0	5	0	61	45	4	18	5	14	22	0
Fc1cccc(COc2ccc(Nc3ncnc4nn5ccccc5c34)cc2Cl)c1 [GW689066]	0	0	0	25	7	0	0	0	0	0	0	2	0	0	0	4	0	20	0	0
CCc1nc(-c2cccc(N(C)S(=O)(=O)c3ccccc3)c2)c(-c2ccnc(Nc3ccc(N4CCN(C(C)=O)CC4)nc3)n2)s1 [GSK1645895]	0	0	0	0	15	3	12	9	0	0	17	23	16	0	1	18	0	17	5	15
CC(=O)Nc1n[nH]c2ncc(-c3ccccc3)cc12 [SB-548492]	7	17	10	0	0	0	0	0	30	20	8	0	1	12	21	0	0	38	17	31
COc1ccc(Nc2nccc(N3CCC(NC(=O)Nc4ccc5c(c4)OCO5)C3)n2)cc1 (stereo not shown) [GSK1379745]	8	10	12	25	2	1	0	25	20	0	0	19	23	27	8	22	9	28	5	35
COc1cc2c(Nc3cccc(NC(=O)c4ccccc4)c3)ncnc2cc1OCCCN1CCOCC1 [GSK223810]	18	13	10	8	22	2	4	5	8	0	0	7	2	24	0	16	90.8	38	10	24
Cl.Fc1ccccc1COc1ccc(Nc2ncnc3ccc(-c4nnc(C(F)(F)F)o4)cc23)cc1Cl [GW424170]	0	0	2	15	0	0	0	0	0	4	0	0	16	14	0	7	0	22	0	18
CN1CCC(n2cnc(-c3ccc(F)cc3)c2-c2ccnc(NC3CCNCC3)n2)CC1 [SB-229482]	1	27	0	0	13	0	0	0	0	17	0	0	0	11	0	46	20	25	8	22
C[C@@H]1CCN(C(=O)CO)C[C@@H]1N(C)c1ncnc2[nH]ccc12	22	54	0	0	0	17	6	7	95.3	0	0	7	0	0	0	0	0	0	0	0
Nc1nc(-c2ccccn2)c(-c2ccnc3ccccc23)s1 [GW548057]	0	26	9	26	3	36	25	15	17	9	1	0	66	20	0	15	23	19	0	27
CCC(CC)(CC)n1cnc2c(N)ncnc21 [SKF-97620]	8	47	20	16	0	0	8	0	14	3	0	0	14	7	27	7	4	21	8	0
O=C(Nc1ccccc1)Nc1ccc(Oc2ccc3nccn3n2)cc1	10	0	0	19	0	24	6	0	13	0	0	0	0	0	0	31	0	49	0	0
Fc1ccc(Nc2nccc(-c3c(-c4ccc(Cl)cc4)nn4ncccc34)n2)cc1F [GW829058]	0	18	0	22	0	0	0	9	3	17	0	0	0	1	20	18	9	0	10	7
CC(C)(C)c1ccc(-n2cnc3c(N)ncnc32)cc1 [SKF-97263]	6	13	29	1	15	0	0	55	11	0	0	19	7	4	0	0	8	22	26	23
Cn1ccc2ncnc(Nc3ccc(Oc4cccc(Cl)c4)c(Cl)c3)c21	30	13	3	0	60	0	30	0	0	0	0	11	11	27	2	0	10	0	18	3
Cc1ccc(C)c(NC(=O)NCCNc2ccnc(Nc3ccc(F)cc3)n2)c1 [GSK1379878]	0	0	0	0	0	1	0	0	0	0	0	0	48	7	0	42	3	36	0	37
